In PubChem BioAssay (EPA / NIEHS) one finds outcome and AC50 data, which are given here for 40 compounds.

Calls of active or inactive are those of the source. Rule for the calls: active = hit-call score of the fitted dose curve at least 0.9, where 1 is the maximum; inactive = score below 0.9.

One may read the AC50 as the concentration at which the activity in the assay is half-maximal.

Read-out in this test: JUN Transcription Factor, JUN (gene 3725)
The test is described as follows: LTEA_HepaRG_JUN: Life Technologies and Expression Analysis (LTEA) Assay for JUN Transcription Factor using HepaRG (AID 2283513). The settings on record: mRNA level, 48 h; actives raise or lower the signal. As to the method: LTEA_HepaRG is a cell based, multiplexed-readout assay that uses HepaRG, a human liver cell line, with measurements taken at 48 hours after chemical dosing on a 96-well plate.LTEA_HepaRG_JUN is one of 102 assay component(s) measured in the LTEA HepaRG cell culture assay. It is a marker of Cell proliferation, survival, death.Data from the assay component LTEA_HepaRG_JUN was analyzed into 1 endpoint. This assay endpoint, LTEA_HepaRG_JUN, was analyzed with bidirectional fitting relative to DMSO as the negative control and baseline of activity. Using a type of inducible reporter, measures of mRNA induction for gain or loss-of-signal activity can be used to understand regulation of transcription factor activity. To generalize the intended target to other relatable targets, this assay endpoint is annotated to the dna binding intended target family, where the subfamily is basic leucine zipper.
A total of 1060 chemcials from the ToxCast library were tested in eight-point concentration-response experiments. Cell culture and cytotoxicity assays were conducted at Thermo Fisher Scientific's Custom Services facility (Madison, WI). A single lot of human HepaRG cells (Thermo Fisher Scientific, Frederick, MD) was used for the cell culture experiments. 96-well format collagen type I coated plates of human HepaRG cells were prepared using established methods. Briefly, cryopreserved HepaRG cells were thawed, plated at a density of approximately 100,000 cells/well in HepaRG Thaw, Plate, and General Purpose media (HPRG770, Thermo Fisher Scientific), and incubated for 48 hours. 0.5% DMSO was selected as vehicle control to balance the requisite need of DMSO in HepaRG cultures to maintain differentiation (for example, baseline metabolism, proportions of hepatocytes vs. cholangiocytes), while enabling further hepatic receptor pathway activation (for example, PXR and CAR) in response to chemical exposure. 48 hours after plating, the culture medium was replaced with HepaRG Serum-Free Incudtion Media. Cells were exposed to each test chemical in duplicate and maintained in CO2 incubators for another 48 hours. Chemical plates were thawed to room temperature and 200x concentrations of treatment groups were prepared. 8-point conentration-reponse curves were made with the highest exposure at 100 uM, followed by half-log dilutions, all in 0.5% DMSO. Each test plate contained variouse controls, induction positive controls (1mM phenobarbital), cytotoxicity positive controls ([…] aflatoxin B1), vehicle controls (0.5% DMSO), and total lysis controls (0.5% DMSO). Cell morphology images were taken using an Essen IncuCyte FLR automated microscope, with six 96-well plates imaged in about 24 minutes. Images were captured and exported and JPEG files. Spent culture media was transfered to black-well plates for the LDH assay, and remaining media was sorted at -80 C for later use. Cells were treated with RLT buffer and frozen until shipped for gene expression analysis. Total RNA was isolated from the cell suspension in 75 uL of Buffer RLT (Qiagen, Germantown, MD 20874) by Quintiles/Expression Analysis (Durham, NC) using a custom isolation procedure. Total RNA from each plate well was transferred to a preamplification plate. Fluidigm's 96.96 Dynamic ArrayTM (Fluidigm, Amsterdam, the Netherlands) technology was used for gene expression analyses by quantitative reverse transcription polymerase chain reaction (qRT-PCR, performed by Quintiles/Expression Analysis, Durham, NC)89. Standard TaqManTM Assays (Applied Biosystems/ThermoFisher Scientific, Foster City, CA) were used to assess the expression of 93 genes selected based on their selectivity and sensitivity to important hepatic receptors known to be modulated by environmental chemicals; importance in human hepatocyte functionality; and hepatotoxicity. […]
For `O=S(=O)(O)C(F)(F)C(F)(F)C(F)(F)C(F)(F)C(F)(F)C(F)(F)F`, the result was inactive.
Turning to `Cc1ccc(O)c(C)c1`, the result was inactive.
Same read-out and setting: the value for `ClC1=C(Cl)[C@]2(Cl)[C@@H]3[C@@H]4C[C@@H]([C@H]5O[C@@H]45)[C@@H]3[C@@]1(Cl)C2(Cl)Cl` was “inactive”; that for `O=C(NC(=O)c1c(F)cccc1F)Nc1cc(Cl)c(OC(F)(F)C(F)F)c(Cl)c1` was “inactive”.
On to `COS(=O)(=O)OC`, for which the outcome was inactive.
Turning to `CN(C)CCO`, the call was inactive.
Consider `Cc1cccc(C)c1N`, for which the call was inactive.
Still for that read-out and setting: the value for `Cc1ccccc1O` was “inactive”; that for `CC(C)C(=O)OCC(C)(C)C(OC(=O)C(C)C)C(C)C` (stereo not given) was “inactive”.
Still for that read-out and setting: with `ClC1=C(Cl)[C@]2(Cl)[C@@H]3[C@H]4C[C@H]([C@@H]5O[C@H]45)[C@@H]3[C@@]1(Cl)C2(Cl)Cl` the entry was “inactive”; with `O=C(NC(=O)c1cc(F)c(F)cc1Cl)Nc1cc(F)ccc1N1CCC(C(=O)O)CC1`, “inactive”.
The same measure, in the same setting: the value for `C[C@]12CCC(=O)C=C1CC[C@@H]1[C@@H]2CC[C@@]2(C)[C@H]1CC[C@]2(C)O` was “inactive”.
`Cc1cc2c3c(c1)C(c1ccccc1)=N[C@@H](NC(=O)c1ccncc1)C(=O)N3CC2`: the concentration at half-maximal activity (AC50) was 50 µM (active).
As to `Clc1ccc(C(c2ccccc2Cl)C(Cl)(Cl)Cl)cc1` (stereo not given), the call was inactive.
On the same count and under the same terms, with `Oc1ccc(Cl)cc1Cl` the entry was “inactive”.
For the compound `CC(C)(O)C(=O)Nc1ccc([N+](=O)[O-])c(C(F)(F)F)c1`, the AC50 was 0.0328 µM (active).
`CCOCCOC(C)=O`: the outcome was inactive.
On the same count and under the same terms, the value for `O=C(N[C@H]1CN2CCC1CC2)c1cc2ccoc2cn1` was “inactive”.
Consider `Cc1ccccc1[N+](=O)[O-]`, for which the outcome was inactive.
As for `O=C(O)C(F)(F)C(F)(F)C(F)(F)C(F)(F)C(F)(F)F`, the result was inactive.
In the case of `c1ccc(-c2ccccc2)cc1`, the outcome was inactive.
In the case of `O=S(=O)(O)C(F)(F)C(F)(F)C(F)(F)C(F)(F)F`, the result was inactive.
Still for that read-out and setting: with `Oc1c(Cl)c(Cl)c(Cl)c(Cl)c1Cl` the entry was “inactive”.
Still for that read-out and setting: with `Nn1cnnc1` the entry was “inactive”.
As for `O=C(O)C(F)(F)C(F)(F)C(F)(F)C(F)(F)C(F)(F)C(F)(F)C(F)(F)C(F)(F)F`, the AC50 was 68.2 µM (active).
With `ClC(Cl)=C(c1ccc(Cl)cc1)c1ccc(Cl)cc1`, the outcome was inactive.
Consider `NS(=O)(=O)C(F)(F)C(F)(F)C(F)(F)C(F)(F)C(F)(F)C(F)(F)C(F)(F)C(F)(F)F`, for which the AC50 was 37.2 µM (active).
On to `Cc1cc(-c2ccc(N)c(C)c2)ccc1N`, for which the compound was called inactive.
The same measure, in the same setting: with `CCC(C)(c1ccc(O)cc1)c1ccc(O)cc1` the entry was “inactive”; with `C[C@]12CCC(=O)C=C1CC[C@@H]1[C@@H]2CC[C@]2(C)C(=O)CC[C@@H]12`, “inactive”.
On to `Clc1ccc(C(Cl)(Cl)Cl)cc1`, for which the compound was classed as inactive.
With `CC1=C2C[C@H]3[C@@H](CC=C4C[C@@H](O)CC[C@@]43C)[C@@H]2CC[C@]12O[C@@H]1C[C@H](C)CN[C@H]1[C@H]2C`, the outcome was inactive.
For the compound `O=C(O)C(F)(F)C(F)(F)C(F)(F)C(F)(F)C(F)(F)C(F)(F)C(F)(F)C(F)(F)C(F)(F)F`, the concentration at half-maximal activity (AC50) is 50 µM (active).
In the case of `CC(c1ccc(O)cc1)(c1ccc(O)cc1)c1ccc(O)cc1`, the AC50 is 82.9 µM (active).
Take `Cc1cccc([N+](=O)[O-])c1`: the outcome was inactive.
Still for that read-out and setting: the value for `CC#Cc1cc(C)nc(Nc2ccccc2)n1` was “inactive”.
Same read-out and setting: with `c1cc2ccc3cccc4ccc(c1)c2c34` the entry was “inactive”.
Same read-out and setting: with `CCC(C)(CC)c1cc(NC(=O)c2c(OC)cccc2OC)on1` the entry was “inactive”.
As for `Oc1ccc(C(c2ccc(O)cc2)(C(F)(F)F)C(F)(F)F)cc1`, the half-maximal activity concentration (AC50) was 92.4 µM (active).
As to `CCC(C)c1cc([N+](=O)[O-])cc([N+](=O)[O-])c1O` (stereo not given), the compound was classed as inactive.
